Measured values from the supplement of paper PMC11732987, “Enantioselective OTUD7B fragment discovery through chemoproteomics screening and high-throughput optimisation” (Communications Chemistry, 2025).

Tests used:
Test in all cases: log2 ratio of Biotin-Ahx-Ub-VS probe labelling (fragment/DMSO); higher = less target engagement (more negative = stronger competition), active = hit call of the paper (q ≤ 0.05, log2 ratio ≤ -1)
Settings in all cases: compound concentration: 200 uM; treatment time: 3 h
USP34 = USP34 (UniProt Q70CQ2)
In short: (§1)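 Labelling with Biotin-Ahx-Ub-VS (0.5 µM final, 1 h) followed a 3 h triplicate treatment of HEK293T lysate (495 µg per sample, Tris/CHAPS/IGEPAL buffer with protease inhibitors) with fragment at 200 µM or vehicle. Labelled DUBs were NeutrAvidin-enriched, digested with LysC and trypsin, and run by diaPASEF LC-MS/MS. The values, average log2 fragment/vehicle ratios by unpaired t-test, come from global-median-normalised Spectronaut label-free quantities. Proteins with ≥2 unique peptides were used.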

USP36 = target: T1, USP36 (UniProt Q9P275)
T1 sequence (whole entry): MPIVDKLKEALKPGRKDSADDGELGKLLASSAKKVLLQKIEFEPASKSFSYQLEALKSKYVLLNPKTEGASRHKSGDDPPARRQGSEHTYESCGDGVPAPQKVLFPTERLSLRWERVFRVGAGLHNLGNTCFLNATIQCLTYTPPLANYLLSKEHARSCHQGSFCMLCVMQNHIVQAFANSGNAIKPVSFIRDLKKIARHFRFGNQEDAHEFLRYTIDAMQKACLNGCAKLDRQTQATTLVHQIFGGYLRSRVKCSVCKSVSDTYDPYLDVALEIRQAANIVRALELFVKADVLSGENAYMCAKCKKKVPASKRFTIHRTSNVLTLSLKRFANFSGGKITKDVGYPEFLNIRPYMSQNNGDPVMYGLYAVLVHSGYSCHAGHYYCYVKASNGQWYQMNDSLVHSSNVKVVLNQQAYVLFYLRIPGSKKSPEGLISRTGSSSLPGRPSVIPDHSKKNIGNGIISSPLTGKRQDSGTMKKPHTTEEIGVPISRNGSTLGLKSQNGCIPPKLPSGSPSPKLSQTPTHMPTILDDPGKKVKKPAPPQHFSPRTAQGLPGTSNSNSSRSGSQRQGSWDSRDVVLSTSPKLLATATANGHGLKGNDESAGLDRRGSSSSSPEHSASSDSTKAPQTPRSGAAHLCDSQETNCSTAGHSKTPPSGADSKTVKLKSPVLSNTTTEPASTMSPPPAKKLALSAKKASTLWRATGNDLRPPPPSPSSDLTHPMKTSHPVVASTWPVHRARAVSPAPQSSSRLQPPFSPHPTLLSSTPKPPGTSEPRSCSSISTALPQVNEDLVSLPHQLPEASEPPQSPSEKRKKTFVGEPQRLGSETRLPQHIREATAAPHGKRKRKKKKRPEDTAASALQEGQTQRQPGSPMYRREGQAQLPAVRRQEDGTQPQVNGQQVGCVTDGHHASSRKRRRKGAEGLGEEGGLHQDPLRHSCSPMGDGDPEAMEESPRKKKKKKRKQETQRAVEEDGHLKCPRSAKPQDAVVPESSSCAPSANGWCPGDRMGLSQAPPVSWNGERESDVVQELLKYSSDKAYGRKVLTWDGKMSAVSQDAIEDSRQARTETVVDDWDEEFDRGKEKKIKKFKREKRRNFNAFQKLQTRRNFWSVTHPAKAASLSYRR
In short: as §1

USP38 = target: T2, USP38 (UniProt Q8NB14)
T2 sequence (whole entry): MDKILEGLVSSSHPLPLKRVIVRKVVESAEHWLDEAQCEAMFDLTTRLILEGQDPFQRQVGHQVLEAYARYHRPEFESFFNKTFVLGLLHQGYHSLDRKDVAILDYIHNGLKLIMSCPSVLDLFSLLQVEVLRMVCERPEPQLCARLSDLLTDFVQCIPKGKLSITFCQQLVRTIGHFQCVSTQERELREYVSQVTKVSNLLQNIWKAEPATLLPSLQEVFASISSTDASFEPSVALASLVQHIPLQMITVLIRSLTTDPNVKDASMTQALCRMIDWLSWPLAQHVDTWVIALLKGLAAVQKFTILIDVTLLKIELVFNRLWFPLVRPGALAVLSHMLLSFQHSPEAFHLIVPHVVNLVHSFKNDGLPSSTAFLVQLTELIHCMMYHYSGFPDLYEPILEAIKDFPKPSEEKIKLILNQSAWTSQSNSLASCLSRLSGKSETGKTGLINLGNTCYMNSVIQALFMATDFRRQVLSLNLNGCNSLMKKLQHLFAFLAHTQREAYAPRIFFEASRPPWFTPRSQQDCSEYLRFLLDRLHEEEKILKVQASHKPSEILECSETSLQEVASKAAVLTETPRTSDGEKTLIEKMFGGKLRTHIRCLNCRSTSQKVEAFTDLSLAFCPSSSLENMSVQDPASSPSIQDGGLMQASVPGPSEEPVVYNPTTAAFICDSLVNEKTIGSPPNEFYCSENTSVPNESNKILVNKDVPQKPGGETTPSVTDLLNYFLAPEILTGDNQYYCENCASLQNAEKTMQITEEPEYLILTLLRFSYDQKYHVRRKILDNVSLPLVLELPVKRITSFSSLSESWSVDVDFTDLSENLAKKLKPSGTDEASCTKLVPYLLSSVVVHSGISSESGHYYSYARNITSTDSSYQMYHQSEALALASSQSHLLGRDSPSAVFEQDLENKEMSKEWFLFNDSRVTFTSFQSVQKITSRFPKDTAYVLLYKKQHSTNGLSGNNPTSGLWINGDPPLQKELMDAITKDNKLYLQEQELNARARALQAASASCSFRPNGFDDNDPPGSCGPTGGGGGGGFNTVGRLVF
In short: as §1

USP39 = target: T3, USP39 (UniProt Q53GS9)
T3 sequence (whole entry): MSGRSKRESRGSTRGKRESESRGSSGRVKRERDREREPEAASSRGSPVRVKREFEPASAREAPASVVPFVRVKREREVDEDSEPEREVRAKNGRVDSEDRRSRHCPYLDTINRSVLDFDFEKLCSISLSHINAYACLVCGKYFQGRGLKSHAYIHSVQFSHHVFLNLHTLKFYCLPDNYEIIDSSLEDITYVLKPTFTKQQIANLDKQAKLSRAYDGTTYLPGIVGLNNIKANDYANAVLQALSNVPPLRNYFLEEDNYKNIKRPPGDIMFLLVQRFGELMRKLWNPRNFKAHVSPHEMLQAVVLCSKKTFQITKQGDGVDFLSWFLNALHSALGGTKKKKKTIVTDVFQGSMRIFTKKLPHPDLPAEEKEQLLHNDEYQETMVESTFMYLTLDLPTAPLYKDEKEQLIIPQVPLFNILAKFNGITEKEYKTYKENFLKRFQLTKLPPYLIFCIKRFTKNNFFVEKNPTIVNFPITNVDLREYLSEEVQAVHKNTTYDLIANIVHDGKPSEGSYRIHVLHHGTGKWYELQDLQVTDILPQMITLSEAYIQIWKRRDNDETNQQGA
In short: as §1

USP4 = target: T4, USP4 (UniProt Q13107)
T4 sequence (whole entry): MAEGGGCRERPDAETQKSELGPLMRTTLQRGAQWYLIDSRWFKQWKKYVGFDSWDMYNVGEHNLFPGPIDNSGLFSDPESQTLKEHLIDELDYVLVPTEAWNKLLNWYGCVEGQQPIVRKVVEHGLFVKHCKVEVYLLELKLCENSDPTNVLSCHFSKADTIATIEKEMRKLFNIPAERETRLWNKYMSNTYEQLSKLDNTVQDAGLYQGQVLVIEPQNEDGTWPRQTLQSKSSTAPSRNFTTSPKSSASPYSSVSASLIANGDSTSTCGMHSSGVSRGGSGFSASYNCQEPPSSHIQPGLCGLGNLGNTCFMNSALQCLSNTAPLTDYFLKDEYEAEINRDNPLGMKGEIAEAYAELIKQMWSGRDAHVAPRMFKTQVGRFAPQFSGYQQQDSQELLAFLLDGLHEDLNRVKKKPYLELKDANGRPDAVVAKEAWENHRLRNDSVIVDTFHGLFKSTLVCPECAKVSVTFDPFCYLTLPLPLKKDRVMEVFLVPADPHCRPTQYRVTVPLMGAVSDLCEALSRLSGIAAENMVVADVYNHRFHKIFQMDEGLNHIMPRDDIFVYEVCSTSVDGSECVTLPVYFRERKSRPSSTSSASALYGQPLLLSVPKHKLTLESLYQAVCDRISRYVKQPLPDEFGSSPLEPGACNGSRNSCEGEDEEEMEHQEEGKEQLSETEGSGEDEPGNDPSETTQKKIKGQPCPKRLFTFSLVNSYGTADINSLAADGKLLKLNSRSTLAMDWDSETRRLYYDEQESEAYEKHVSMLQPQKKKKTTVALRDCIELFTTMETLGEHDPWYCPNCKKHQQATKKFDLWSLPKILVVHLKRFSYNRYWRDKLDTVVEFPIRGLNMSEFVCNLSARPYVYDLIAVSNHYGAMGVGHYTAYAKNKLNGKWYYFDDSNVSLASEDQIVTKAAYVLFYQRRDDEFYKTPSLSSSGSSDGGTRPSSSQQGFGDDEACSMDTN
In short: as §1

Measured: log2 ratio of Biotin-Ahx-Ub-VS probe labelling

Chain of USP34 (Q70CQ2 whole entry, the tested form may be a part): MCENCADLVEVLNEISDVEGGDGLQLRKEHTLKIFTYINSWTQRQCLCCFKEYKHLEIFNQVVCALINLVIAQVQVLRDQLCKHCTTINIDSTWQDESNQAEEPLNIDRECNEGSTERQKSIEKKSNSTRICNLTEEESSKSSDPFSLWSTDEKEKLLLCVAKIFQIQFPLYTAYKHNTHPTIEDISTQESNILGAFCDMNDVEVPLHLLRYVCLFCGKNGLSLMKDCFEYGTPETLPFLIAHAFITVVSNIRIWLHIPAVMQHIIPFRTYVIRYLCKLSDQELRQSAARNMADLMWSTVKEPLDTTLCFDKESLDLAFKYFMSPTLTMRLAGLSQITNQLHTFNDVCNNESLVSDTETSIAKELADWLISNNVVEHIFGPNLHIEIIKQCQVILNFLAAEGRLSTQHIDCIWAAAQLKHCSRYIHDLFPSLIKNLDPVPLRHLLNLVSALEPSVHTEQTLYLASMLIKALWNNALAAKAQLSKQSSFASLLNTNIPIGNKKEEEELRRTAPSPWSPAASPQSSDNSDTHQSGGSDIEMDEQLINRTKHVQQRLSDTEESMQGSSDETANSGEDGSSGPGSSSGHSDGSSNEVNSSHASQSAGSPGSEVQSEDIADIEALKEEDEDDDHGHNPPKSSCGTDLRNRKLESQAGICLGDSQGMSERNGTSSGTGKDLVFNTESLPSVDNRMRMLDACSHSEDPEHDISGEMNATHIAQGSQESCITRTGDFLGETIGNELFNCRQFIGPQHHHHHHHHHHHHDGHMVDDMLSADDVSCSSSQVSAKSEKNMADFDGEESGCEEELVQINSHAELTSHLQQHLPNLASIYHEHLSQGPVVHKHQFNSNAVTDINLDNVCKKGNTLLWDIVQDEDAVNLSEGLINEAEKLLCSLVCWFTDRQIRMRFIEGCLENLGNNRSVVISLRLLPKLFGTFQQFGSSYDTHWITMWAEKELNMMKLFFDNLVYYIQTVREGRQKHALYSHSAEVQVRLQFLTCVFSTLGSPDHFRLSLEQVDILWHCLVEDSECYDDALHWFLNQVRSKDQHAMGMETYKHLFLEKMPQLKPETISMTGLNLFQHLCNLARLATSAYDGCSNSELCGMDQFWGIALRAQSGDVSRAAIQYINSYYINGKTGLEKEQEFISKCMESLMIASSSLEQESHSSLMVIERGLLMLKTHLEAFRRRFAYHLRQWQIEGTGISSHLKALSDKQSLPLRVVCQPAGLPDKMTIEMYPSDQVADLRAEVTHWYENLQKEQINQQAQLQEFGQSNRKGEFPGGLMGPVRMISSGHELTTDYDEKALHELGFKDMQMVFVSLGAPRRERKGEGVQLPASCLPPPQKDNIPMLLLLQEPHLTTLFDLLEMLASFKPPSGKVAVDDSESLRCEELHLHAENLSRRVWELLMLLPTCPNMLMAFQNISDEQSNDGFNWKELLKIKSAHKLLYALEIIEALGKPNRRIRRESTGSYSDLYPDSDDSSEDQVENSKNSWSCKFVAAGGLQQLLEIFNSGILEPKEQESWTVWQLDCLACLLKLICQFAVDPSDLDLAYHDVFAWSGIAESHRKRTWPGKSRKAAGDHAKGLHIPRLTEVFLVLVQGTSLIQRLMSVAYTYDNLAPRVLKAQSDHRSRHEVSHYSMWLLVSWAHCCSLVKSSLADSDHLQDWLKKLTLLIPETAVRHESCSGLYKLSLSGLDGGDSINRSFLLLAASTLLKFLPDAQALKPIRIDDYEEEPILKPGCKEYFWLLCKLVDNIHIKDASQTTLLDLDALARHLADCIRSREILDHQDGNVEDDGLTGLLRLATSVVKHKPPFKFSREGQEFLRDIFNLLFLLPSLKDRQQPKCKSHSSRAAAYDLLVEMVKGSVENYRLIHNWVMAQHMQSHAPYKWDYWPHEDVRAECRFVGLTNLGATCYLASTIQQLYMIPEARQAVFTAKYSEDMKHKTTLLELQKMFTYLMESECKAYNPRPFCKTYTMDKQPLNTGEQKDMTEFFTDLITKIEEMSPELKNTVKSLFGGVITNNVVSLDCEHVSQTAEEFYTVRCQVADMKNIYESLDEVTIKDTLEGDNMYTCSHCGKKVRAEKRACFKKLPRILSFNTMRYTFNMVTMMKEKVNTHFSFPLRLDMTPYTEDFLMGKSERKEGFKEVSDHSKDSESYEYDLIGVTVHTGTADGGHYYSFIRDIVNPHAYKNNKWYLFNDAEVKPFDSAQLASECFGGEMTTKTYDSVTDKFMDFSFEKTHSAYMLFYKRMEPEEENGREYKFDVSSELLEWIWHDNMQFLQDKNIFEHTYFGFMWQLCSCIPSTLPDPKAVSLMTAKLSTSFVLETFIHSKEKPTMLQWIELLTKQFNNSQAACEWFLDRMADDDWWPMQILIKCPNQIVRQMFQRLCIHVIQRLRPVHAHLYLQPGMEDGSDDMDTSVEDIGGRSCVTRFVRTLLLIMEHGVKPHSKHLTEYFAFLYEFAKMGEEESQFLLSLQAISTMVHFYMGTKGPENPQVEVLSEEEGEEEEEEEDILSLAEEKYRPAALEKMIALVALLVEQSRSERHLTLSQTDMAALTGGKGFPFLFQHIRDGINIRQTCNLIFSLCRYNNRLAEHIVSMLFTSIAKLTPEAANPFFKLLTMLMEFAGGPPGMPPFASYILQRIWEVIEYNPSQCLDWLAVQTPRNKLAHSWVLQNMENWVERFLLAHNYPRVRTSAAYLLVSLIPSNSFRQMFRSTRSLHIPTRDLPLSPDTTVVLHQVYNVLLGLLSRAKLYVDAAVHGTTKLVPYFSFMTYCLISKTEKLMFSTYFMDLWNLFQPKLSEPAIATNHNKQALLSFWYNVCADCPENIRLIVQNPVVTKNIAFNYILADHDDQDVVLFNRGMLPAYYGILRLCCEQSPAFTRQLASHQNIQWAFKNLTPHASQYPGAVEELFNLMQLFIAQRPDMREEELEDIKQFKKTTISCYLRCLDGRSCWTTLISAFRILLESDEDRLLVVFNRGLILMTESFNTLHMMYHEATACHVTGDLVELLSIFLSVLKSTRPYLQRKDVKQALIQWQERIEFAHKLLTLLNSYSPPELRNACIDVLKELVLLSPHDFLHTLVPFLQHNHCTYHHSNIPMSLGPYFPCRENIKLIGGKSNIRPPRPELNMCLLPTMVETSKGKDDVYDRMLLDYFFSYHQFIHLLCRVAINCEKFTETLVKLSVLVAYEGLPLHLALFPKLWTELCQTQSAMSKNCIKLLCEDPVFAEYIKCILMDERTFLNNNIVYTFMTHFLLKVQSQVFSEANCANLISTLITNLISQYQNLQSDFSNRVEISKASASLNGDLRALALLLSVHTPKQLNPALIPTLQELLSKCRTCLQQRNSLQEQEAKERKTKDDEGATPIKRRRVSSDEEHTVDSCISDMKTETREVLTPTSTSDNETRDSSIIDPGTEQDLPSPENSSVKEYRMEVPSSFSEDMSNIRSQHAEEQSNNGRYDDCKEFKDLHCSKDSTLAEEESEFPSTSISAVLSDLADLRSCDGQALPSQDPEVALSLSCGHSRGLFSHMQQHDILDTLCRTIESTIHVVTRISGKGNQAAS

Cc1ccc(-c2nnc(C)[nH]2)c(NC(=O)CCl)c1
inactive: USP34 0.0375 | USP36 -0.152 | USP38 0.151 | USP39 0.182 | USP4 0.0297
